Measured values: the supplement of paper PMC11417369
± gives the standard deviation of the averaged measurements. Whole data set: some 25,000 sequences, median “ln(normalized median fluorescence intensity)” near 8.6, cut for the highest 2% near 10. The full list was thinned out, with the highest values kept by preference.

The sequences below were run on PfAP2-EXP AP2 domain (GST-tagged) (assay: gcPBM binding intensity (ln(normalized median fluorescence intensity)); higher = stronger DNA binding).
Method in brief: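 Binding intensity values are the highest Masliner-normalised natural-log median intensity among replicate spots of either probe orientation. The binding step lasted 1 h in 1× PBS with 1% milk, 0.2 mg/ml BSA, 0.5% salmon testes DNA and 0.03% Triton X-100, using GST-tagged P. falciparum DNA-binding domains expressed in E. coli on an Agilent 4 × 180k array of primer-extended double-stranded 36-bp intergenic genomic probes plus negative controls. Alexa488 anti-GST antibody and a 488 nm scan detected bound protein.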

Sequence | gcPBM binding intensity (ln)
AAAAAAATAAATAAATGTACATATATAAAACATTGT [XGTACX_site2136] | 8.87 ± 0.33
ATATATATATATATATGTACATATATCTACATATAT [XGTACX_site7588] | 10.2 ± 0.14
TATATATATATGTGCACACATAATAAAAAAAAAAAT [CACACA_site3831] | 9.9 ± 0.11
TAAAAAATAAAAAAAGCACACACATATATATATATA [CACACA_site8567] | 10.3 ± 0.25
GGTATACTCAAGTATACACACATATATATATATATA [CACACA_site5746] | 10.2 ± 0.45
TATAGAAAATTTATATGTACATATATATATATATAT [XGTACX_site4451] | 10.1 ± 0.44
ATATATTATATAATATGTACATAATAAAATTTAAAT [XGTACX_site1900] | 8.72 ± 0.27
ATATATATATATATATGTACATACTATACAATAATT [XGTACX_site3546] | 10.4 ± 0.29
ATATGATAAATTATATGTACTTAAAATATATTATAA [XGTACX_site5904] | 8.26 ± 0.18
TATATATATATATATTTTTTTTTTTTATGCACATGG [CACACA_negctrl_site1573] | 10.1 ± 0.36
AATAAATATATATACACACCCATATATATATATATA [CACACA_site2595] | 10.1 ± 0.42
TAAAAAATAAGATATACACACATATATATATATATA [CACACA_site2324] | 10.2 ± 0.42
ATATATATATATATATGTACATAATGCATATAATAT [XGTACX_site6142] | 10.2 ± 0.56
CACAGTGATATAAAAACACACATGAATTCTAATTTC [CACACA_site6884] | 8.3 ± 0.21
TGTTGTAAATATGTTTGTACATAAATATATTATTTA [XGTACX_site5442] | 8.38 ± 0.35
GTGTGTTGTATATACTGTACATACTTTATATATAGT [XGTACX_site1876] | 8.63
TATAAAAGTGGACACACACACATATATATATATATA [CACACA_site4673] | 10.2 ± 0.64
TATAAAAATAATATTACACACATGTAAAATGCCCGT [CACACA_site7522] | 8.49 ± 0.31

Sequence | gcPBM binding intensity (ln)
AACCATTATTTCTCTACACACATTTATGTCATTTAC [CACACA_site1499] | 8.86 ± 0.56
ATATATATATAATTATATAAAATATATCATATGTTA [XGTACX_negctrl_site47] | 9.37 ± 0.14
AAAAATGGTGTTAACACACACATATAAATAAATATA [CACACA_site6412] | 8.44 ± 0.35
AAACGATCTCGATGTTGTACACATTTATATAGAAAC [XGTACX_site4373] | 8.86 ± 0.4
TTTTTTTTTAGAAAAACATGCATGTCCTAAAAATAA [TGCATGCA_site684] | 8.89 ± 0.27
AATACATACGGACACACACACACATATATATATATA [CACACA_site5884] | 10.3 ± 0.17
AAAAAAAAAATTAAATGTACATATATAATATATATA [XGTACX_site7245] | 8.62 ± 0.014
AATACAAAAAAAGGTACACACATAATATATTTATTA [CACACA_site2628] | 8.7 ± 0.34
TTTTTTTTTTTGAGGAGGACACAAAAATATGCTACC [XGTACX_site756] | 8.53 ± 0.26
TGAACAATATATAATAGTACATATTTATTTTTTTCT [XGTACX_site4256] | 8.13 ± 0.2
TATATATTGCCCTTCACACACACACCCATATATATA [CACACA_site2493] | 9.06 ± 0.42
ATTATATATAAACACACACACATGCATGCACATATA [CACACA_site4237] | 10 ± 0.26
GAAACGTTTTTGAGTAGTACACACACAATAAGGATG [XGTACX_site6809] | 9.02 ± 0.45
TATCATATAAAACATGCACACATATGTACTCTTATA [CACACA_site9249] | 8.77 ± 0.31
TTTGTAATAACATATGCATGTTCAAAAAATAAAATA [TGCATGCA_site817] | 8.4 ± 0.36
AATAAAATAAGAAGCACACAAATATTATATATAAAA [CACACA_site3980] | 8.78 ± 0.42
TATTATATATATGTTGACATATTTGTACACTCCACT [TGCATGCA_negctrl_site200] | 8.79 ± 0.61
